Mot1-301 SUMO – yeast Mot1-301 growth rescue at high temperature, primary screen, SUMOylation pathway inhibitor project, S. cerevisiae, ATP luminescence, 38.5C; S. cerevisiae Mot1-301 growth rescue; percent above DMSO median, 100 means doubled; growth rescue, % at 18.8 µM; 1% of 320,000 active; AID 2716, 2010;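 active = every valid replicate shows activation above 250% relative to neutral control wells; inactive = the rest, any valid replicate at or below 250%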;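 also: OY570 slx delta 5 strain wells were the positive control but not used for scaling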
AHR act – AHR activators, primary screen, cell-based, luminescence, luciferase reporter, human; AHR-responsive luciferase reporter cells; activation, % at 5 µM; 2.5% of 320,000 active; in the data active = activation above about 47%;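 also: 0% = vehicle wells and 100% = reference agonist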
GRIN3A LBD mod – binders of NR3A ligand-binding domain, primary screen, biophysical, differential scanning fluorimetry, uHTS; NR3A LBD differential scanning fluorimetry, Tm shift; 0% = protein alone, 100% = glycine-bound protein; Tm shift relative to glycine control, % at 25 µM; 2.5% of 340,000 active;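 active = melting temperature shift of at least 10% of the positive control shift, at one fixed dose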
NTR1 agonist – agonists of human NTR1, primary screen, imaging, U2OS cells, beta-arrestin-GFP, high content; 0.17% of 330,000 active; AID 493036, 2011; NTR1-U2OS beta-arrestin-GFP spot imaging, agonist mode; activation, % at 20 µM;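 active = activation at or above 40% of the spot to cytoplasm intensity ratio, with at least 20 cells analyzed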;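 also: 0% = DMSO without peptide and 100% = 100 nM NTR1 peptide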
Target sequence (P30989 whole entry, looked up): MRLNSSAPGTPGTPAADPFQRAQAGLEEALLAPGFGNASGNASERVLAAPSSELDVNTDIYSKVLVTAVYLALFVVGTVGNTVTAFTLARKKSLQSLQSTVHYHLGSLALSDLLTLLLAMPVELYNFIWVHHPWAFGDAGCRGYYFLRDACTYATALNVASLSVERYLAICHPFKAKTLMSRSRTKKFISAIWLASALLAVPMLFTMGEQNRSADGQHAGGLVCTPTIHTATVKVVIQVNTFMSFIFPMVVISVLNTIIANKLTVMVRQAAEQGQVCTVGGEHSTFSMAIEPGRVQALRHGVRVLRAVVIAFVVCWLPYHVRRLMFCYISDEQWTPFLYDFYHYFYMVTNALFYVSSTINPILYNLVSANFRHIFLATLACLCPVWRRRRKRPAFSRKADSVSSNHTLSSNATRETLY
H9c2 protect – cardioprotection against H2O2-induced cell death, primary screen, uHTS, H9c2 cells, ATPLite luminescence. H9c2 cardiomyocytes, H2O2 injury protection, 2 h. 0.63% of 360,000 active. protection from H2O2 cell death, % at 20 µM;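 active = compounds giving at least 50% protection of heart cells from peroxide-induced death in the single-dose screen, raw or plate-pattern-corrected value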;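 also: 0% = DMSO wells with peroxide and 100% = DMSO wells without peroxide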
AI-2 QS modul – Vibrio harveyi AI-2 quorum sensing modulators, primary screen, JMH597 strain, luminescence/OD600 ratio; Vibrio harveyi JMH597 AI-2 luminescence/OD600 ratio, 9 h; hits give low values; strain lacks LuxN and CqsS sensors; 0 = neutral-control median; activity change, % at 7.5 µM; 0.4% of 300,000 active; AID 2094, 2009; in the data active = activity change below about -75%, passing the limit was not always enough;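 also: luminescence divided by OD600 gain over 9 h not by final OD600 alone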
An asterisk follows results filed as active; nt = not tested or not shown. This is a sample that favours compounds with a hit; in the whole collection about 6.2% have one here.

SMILES | Mot1-301 SUMO | AHR act | GRIN3A LBD mod | NTR1 agonist | H9c2 protect | AI-2 QS modul
CSCC[C@H](NC(=O)OC(C)(C)C)C(=O)N1CCC(C(=O)N[C@@H](C)C(=O)NCc2ccc(F)cc2)CC1 | -7 | -1 | -2 | -2 | -4 | 14
Cc1cccc(-n2c(C)cc(/C=C3\NC(=O)NC3=O)c2C)c1 | 39 | 82* | 0 | 7 | -6 | -9
COc1cc(/C=N/NC(=S)Nc2cccnc2)cc(OC)c1OC | 36 | 62* | 0 | 0 | 1 | 6
O=c1[nH]c(NCc2ccccc2)nc2c1CCCC2 | -14 | 29 | -1 | 3 | 53* | 1
Cc1ccccc1/C=N/NC(=O)Cn1nnc(N)n1 | -12 | 2 | 0 | 2 | 6 | -1
COc1cc2c(cc1NC(=O)Nc1cccc(C)c1)oc1ccccc12 | -33 | -5 | 39* | 7 | -4 | 16
N#CC(c1ccc(Cl)cc1)c1ncc(C(F)(F)F)cc1Cl (stereo not drawn) | -15 | -2 | 14* | 2 | 2 | 13
COc1ccc(C(=O)N2CCCC(Nc3ccc(C)c(C)c3)C2)cc1F (stereo not drawn) | 83 | 20 | 16* | 2 | 3 | 21
O=[N+]([O-])c1cccc(/C=N/Nc2nnc(-c3ccccc3)c(-c3ccccc3)n2)c1 | -6 | 1 | -2 | 2 | 1 | 19
COc1ccc(CCNc2nc(-c3cccnc3)cs2)cc1OC | -16 | 2 | -1 | 0 | 0 | 5
CC(/C=N/NC(=O)c1cc(-c2cccs2)[nH]n1)=C\c1ccccc1 | 10 | 35 | 11* | 4 | -2 | -59
Cc1cc(C(F)(F)F)nc(SCCN2CCOCC2)c1C#N | 5 | 3 | 0 | -2 | -5 | 23
S=C(Cc1ccccc1)Nc1ccccc1 | nt | nt | -3 | nt | -3 | nt
Cc1ccc2nc(-c3ccc(NC(=O)C(C)N4C(=O)c5ccccc5C4=O)cc3)sc2c1 (stereo not drawn) | 21 | 6 | 16* | 1 | -7 | 0
C#CCn1c(=NC(=O)CN2C(=O)CCC2=O)sc2cc(S(N)(=O)=O)ccc21 | -7 | -2 | -2 | 3 | 0 | 14
CC1(c2cccc(Br)c2)NC(=O)N(CC(=O)c2ccc3c(c2)OCO3)C1=O (stereo not drawn) | nt | nt | nt | nt | 4 | nt
CC1CCCC(NC(=O)CCC(=O)N2CCOc3ccccc32)C1C (stereo not drawn) | 3 | 1 | -3 | 0 | 3 | 44
COc1cccc(Nc2nnc(SCC3CCCCO3)s2)c1 (stereo not drawn) | 8 | 51* | 0 | 1 | -5 | 16
O=C1CCC(c2ccccc2)=NN1 | 4 | -1 | 0 | 0 | 14 | 9
C=CCn1c(O)c(N=NC(=O)C(O)c2ccccc2)c2ccccc21 (stereo not drawn) | -24 | 20 | 2 | 2 | 5 | 15
CCS(=O)(=O)c1ccc(O)c(NC(=O)/C=C/c2ccc(Cl)cc2)c1 | 259 | 5 | -26 | 2 | 0 | -83*
O=C(N/N=C/c1cn(-c2cccs2)nc1-c1ccccc1)c1ccc(O)cc1 | 138 | 11 | 12* | 14 | 9 | 47
Cc1cc2c3nonc3ccc2n1-c1ccccc1 | 9 | 3 | 1 | 2 | -5 | 13
Cc1cc(C)n(CC(=O)NNC(=O)COc2ccc(Br)cc2F)n1 | 14 | 6 | 0 | -1 | 7 | nt
CC(C)=CCc1cc([C@@H]2COc3c(ccc4c3C=CC(C)(C)O4)C2)c(O)cc1O | -35 | 0 | 27* | 23 | -14 | -13
O=C(NCCCc1ccccc1)c1cccc(NC(=O)C2CCCCC2)c1 | nt | nt | 0 | nt | 1 | nt
COc1ccc(C(C)=NNc2ccc([N+](=O)[O-])cc2S(=O)(=O)Nc2ccccc2C(=O)O)c(OC)c1 | -11 | 0 | 9 | 4 | -11 | nt
NC(=O)CCn1c(C(=O)c2cccc([N+](=O)[O-])c2)c2ccccc2[n+]1[O-] | -10 | 57* | -4 | -2 | -1 | 0
